This note sets out measurements from PubChem BioAssay (EPA / NIEHS).

A short description of test [1]: APR_HepG2_CellLoss_72hr: Apredica 72-hour HepG2 Assay for Cell Loss (AID 2282915). Conditions: high-content imaging. The method, boiled down:
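HepG2 cells were exposed for 72 hr to compounds at 0.39–200 uM (ten concentrations, duplicate) in 0.5% v/v final DMSO. Nuclei were stained with Hoechst 33342 after 3.7% formaldehyde fixation, imaged at 20x, and counted; fits bidirectional versus DMSO.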

A short description of test [2]: APR_HepG2_P-H2AX_72hr: Apredica 72-hour HepG2 Assay for H2AX Phosphorylation (AID 2282916).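 Also: phospho-histone H2A.x immunostain intensity per cell marking DNA damage.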 Conditions: imaging, actives raise or lower the signal. The method, boiled down:
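Human hepatoma HepG2 cells are dosed across ten concentrations (0.39 to 200 uM, 0.5% v/v DMSO) and incubated 72 hr. Phospho-histone H2A.x is then detected by antibody staining alongside c-Jun and Hoechst, and quantified by automated fluorescence imaging.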

The nature of test [3]: APR_HepG2_MitoMembPot_72hr: Apredica 72-hour HepG2 Assay for Mitochondrial Membrane Potential (AID 2282917). Conditions: imaging, actives raise or lower the signal. The method, boiled down:
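HepG2 cells exposed 72 h to compounds at 0.39–200 uM (0.5% v/v DMSO, duplicates); MitoTracker Red CMXRos 250 nM loaded 30 min before 3.7% formaldehyde fixation, imaged by HCS fluorescence. Bidirectional fit versus DMSO.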

Test [4] is described as follows: APR_HepG2_MitoticArrest_72hr: Apredica 72-hour HepG2 Assay for Mitotic Arrest (AID 2282918). As to conditions: high-content imaging, actives raise or lower the signal. In short, it runs like this: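 HepG2 cells were exposed for 72 hr to compound at 0.39–200 uM (10 concentrations, duplicate) in 0.5% v/v DMSO, fixed in 3.7% formaldehyde, immunostained for phospho-histone H3 with Hoechst 33342 and imaged by high-content fluorescence; bidirectional fits versus DMSO.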

A short description of test [5]: APR_HepG2_P-H2AX_24hr: Apredica 24-hour HepG2 Assay for H2AX Phosphorylation (AID 2282920). As to conditions: high-content imaging, actives raise or lower the signal. The method, boiled down: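 HepG2 human liver cells were exposed for 24 hr to compounds at 0.39–200 uM in duplicate, with 0.5% v/v DMSO final. Fixed cells were immunostained for phospho-histone H2A.x plus Hoechst 33342, imaged by HCS fluorescence, and fitted bidirectionally against DMSO.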

The nature of test [6]: APR_HepG2_StressKinase_72hr: Apredica 72-hour HepG2 Assay for Stress Kinase (AID 2282921). As to conditions: HepG2 stress kinase (phospho-c-Jun) imaging, actives raise or lower the signal. The method, boiled down: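 After a 72 h compound treatment spanning 0.39 to 200 uM, formaldehyde-fixed cells are labelled for phosphorylated c-Jun and nuclei, imaged by automated fluorescence microscopy, and activity is fitted in both directions relative to DMSO controls.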

A short description of test [7]: APR_HepG2_StressKinase_24hr: Apredica 24-hour HepG2 Assay for Stress Kinase (AID 2282922). As to conditions: HepG2 stress kinase (phospho-c-Jun) imaging, actives raise or lower the signal. In short, it runs like this: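 After 24 hr compound treatment (up to 200 uM, final DMSO 0.5% v/v), HepG2 cells are fixed and multiplex-labeled; phospho-c-Jun intensity is captured by high-content fluorescence imaging and analyzed relative to DMSO.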

Test [8] can be described thus: APR_HepG2_p53Act_72hr: Apredica 72-hour HepG2 Assay for p53 Activation (AID 2282923).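 Also: average cellular p53 protein immunofluorescence intensity in HepG2 cells.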 Conditions: high-content imaging, actives raise or lower the signal. In short, it runs like this:
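Imaging-based endpoint: after 72 hr compound exposure (up to 200 uM, 0.5% DMSO), fixed and permeabilized monolayers were labelled with anti-p53 antibody and imaged; signal change in either direction was fitted relative to DMSO controls.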

A short description of test [9]: APR_HepG2_MitoMass_72hr: Apredica 72-hour HepG2 Assay for Mitochondrial Mass (AID 2282924).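 Also: MitoTracker Red CMXRos stain intensity per cell imaged as mitochondrial mass.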 Conditions: high-content imaging, actives raise or lower the signal. The method, boiled down:
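Steps: treat HepG2 72 hr (0.39–200 uM, duplicate wells); load MitoTracker Red CMXRos, 250 nM, 30 min; fix with 3.7% formaldehyde, permeabilise with 0.5% Triton X-100; capture images, nuclei via Hoechst 33342; fit bidirectionally against DMSO.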

A short description of test [10]: APR_HepG2_NuclearSize_72hr: Apredica 72-hour HepG2 Assay for Nuclear Size (AID 2282925). Conditions: high-content imaging, actives raise or lower the signal. The method, boiled down: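 Compounds (0.39–200 uM, final DMSO 0.5%) were applied to HepG2 for 72 hr. Cells were then formaldehyde-fixed, permeabilized and labelled with Hoechst 33342. Nuclear diameter was quantified from six images per well.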

A short description of test [11]: ATG_CRE_CIS: Attagene CIS-FACTORIAL HepG2 Assay for human cAMP Responsive Element (CRE) binding protein 3 (AID 2282926). As to conditions: HepG2 CRE cis-reporter, Attagene multiplexed mRNA; actives raise or lower the signal. The method, boiled down: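 Capillary electrophoresis of 6-FAM-labelled, HpaI-digested PCR products quantified reporter transcripts. These came from HepG2 transiently transfected with cis-element reporters and exposed to test chemicals for 24 hours, with DMSO defining baseline activity.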

Test [12] can be described thus: ATG_CMV_CIS: Attagene CIS-FACTORIAL HepG2 Assay for human CMV (Internal Marker) (AID 2282928).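 Also: endpoint acts as a background internal control marker rather than a target.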 As to conditions: HepG2 CMV promoter reporter, transcription factor profiling; actives raise or lower the signal. The method, boiled down:
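Bidirectional fits against DMSO are applied to reporter mRNA, read by RT-PCR with capillary electrophoresis, from HepG2 cells exposed 24 h. The endpoint serves as an internal CMV background marker within the cis-factorial reporter panel.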

A short description of test [13]: ATG_DR4_LXR_CIS: Attagene CIS-FACTORIAL HepG2 Assay for human Liver X Receptor (LXR), DR4 submotif (AID 2282929). Conditions: HepG2 Attagene DR4 cis-reporter, mRNA transcription; actives raise or lower the signal. In short, it runs like this:
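After transient transfection with multiplexed cis-promoter reporter units, HepG2 cells received test chemicals for 24 h. Reporter mRNA induction, detected by fluorescence after RT-PCR and capillary electrophoresis, was scored relative to DMSO.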

Test [14] addresses Aryl hydrocarbon receptor (Homo sapiens) (UniProt P35869). Briefly: ATG_Ahr_CIS: Attagene CIS-FACTORIAL HepG2 Assay for human Aryl Hydrocarbon Receptor (Ahr) (AID 2282930). As to conditions: HepG2 AhR cis-factorial reporter transcription; actives raise or lower the signal. The method, boiled down:
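Values derive from bidirectional fitting against DMSO negative control. Underlying signal: cis-element reporter mRNA in transiently transfected HepG2, harvested 24 h post-dose and measured by RT-PCR plus capillary electrophoresis.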

Test [15] in a line: ATG_AP_1_CIS: Attagene CIS-FACTORIAL HepG2 Assay for human Activator Protein 1 (AP-1) (AID 2282931). As to conditions: HepG2 Attagene cis-factorial AP-1 reporter mRNA; actives raise or lower the signal. The method, boiled down: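 After 24 h incubation with test chemical, RNA from transfected HepG2 cells was reverse-transcribed, amplified, fluorescently labelled and digested before capillary electrophoresis. Reporters were driven by cis-regulatory promoters; activity fitted bidirectionally versus DMSO.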

The nature of test [16]: ATG_AP_2_CIS: Attagene CIS-FACTORIAL HepG2 Assay for human Activator Protein 2 (AP-2) (AID 2282932). Conditions: HepG2 AP-2 cis-reporter, Attagene transcription factor profiling; actives raise or lower the signal. The method, boiled down: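 Cells (HepG2) transfected with promoter-driven reporter constructs, treated 24 h. Total RNA reverse-transcribed, reporter cDNA PCR-amplified, FAM-labelled by primer extension, digested, resolved by capillary electrophoresis. Activity fitted both directions versus DMSO.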

Test [17] can be described thus: ATG_BRE_CIS: Attagene CIS-FACTORIAL HepG2 Assay for human Bone Morphogenetic Protein (BMP) Response Element (BRE) (AID 2282933). Conditions: HepG2 BMP response element reporter, Attagene transcription factor profiling; actives raise or lower the signal. In short, it runs like this: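 HepG2 cells transiently transfected with CIS reporter units (endogenous TF activity, BMP response element), dosed 24 h. Reporter mRNA quantified by RT-PCR, fluorescent labelling and capillary electrophoresis; bidirectional fit vs DMSO baseline.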

Test [18] addresses Retinoic acid receptor alpha (Homo sapiens) (UniProt P10276). The test can be described thus: ATG_DR5_RAR_CIS: Attagene CIS-FACTORIAL HepG2 Assay for human Retinoic Acid Receptor Alpha (RARE), DR5 submotif (AID 2282934).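 As to AC50: reporter responds to endogenous RAR alpha beta and gamma in HepG2 not RARA alone.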 Conditions: HepG2 Attagene cis-factorial RARE DR5 reporter, mRNA; actives raise or lower the signal. The method, boiled down: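 Endpoint fitted in both directions relative to DMSO as negative control. It reflects DR5 cis-element reporter mRNA induction in transiently transfected HepG2 cells, measured 24 h after dosing through RT-PCR and fluorescent capillary electrophoresis.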

Calls of active or inactive are those of the source. The calls were made as follows: active = hit-call score of the fitted dose curve at least 0.9, where 1 is the maximum; inactive = score below 0.9.

Chain of Aryl hydrocarbon receptor (Homo sapiens) (P35869 whole entry, looked up): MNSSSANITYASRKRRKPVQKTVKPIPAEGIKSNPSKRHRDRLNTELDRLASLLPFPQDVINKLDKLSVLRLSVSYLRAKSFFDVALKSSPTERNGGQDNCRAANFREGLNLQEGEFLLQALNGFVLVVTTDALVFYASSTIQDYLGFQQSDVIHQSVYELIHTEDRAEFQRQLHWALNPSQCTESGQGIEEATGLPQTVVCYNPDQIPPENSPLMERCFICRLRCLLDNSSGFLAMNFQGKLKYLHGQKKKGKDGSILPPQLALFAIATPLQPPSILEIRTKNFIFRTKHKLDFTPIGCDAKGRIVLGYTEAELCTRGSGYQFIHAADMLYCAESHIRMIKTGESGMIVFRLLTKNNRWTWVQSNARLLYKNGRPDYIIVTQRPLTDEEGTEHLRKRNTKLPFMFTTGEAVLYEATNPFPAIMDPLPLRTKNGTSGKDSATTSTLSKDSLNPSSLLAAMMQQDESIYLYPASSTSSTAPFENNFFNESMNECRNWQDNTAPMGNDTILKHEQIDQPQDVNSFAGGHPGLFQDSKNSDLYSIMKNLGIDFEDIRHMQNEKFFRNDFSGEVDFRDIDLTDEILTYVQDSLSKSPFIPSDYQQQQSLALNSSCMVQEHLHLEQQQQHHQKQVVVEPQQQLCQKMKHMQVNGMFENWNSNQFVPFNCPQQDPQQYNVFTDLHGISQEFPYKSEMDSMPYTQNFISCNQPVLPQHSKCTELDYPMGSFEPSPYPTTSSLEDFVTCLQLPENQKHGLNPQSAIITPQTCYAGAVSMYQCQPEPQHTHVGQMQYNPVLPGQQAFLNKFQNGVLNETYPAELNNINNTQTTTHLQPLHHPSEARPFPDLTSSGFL
Chain of Retinoic acid receptor alpha (Homo sapiens) (P10276 whole entry, looked up): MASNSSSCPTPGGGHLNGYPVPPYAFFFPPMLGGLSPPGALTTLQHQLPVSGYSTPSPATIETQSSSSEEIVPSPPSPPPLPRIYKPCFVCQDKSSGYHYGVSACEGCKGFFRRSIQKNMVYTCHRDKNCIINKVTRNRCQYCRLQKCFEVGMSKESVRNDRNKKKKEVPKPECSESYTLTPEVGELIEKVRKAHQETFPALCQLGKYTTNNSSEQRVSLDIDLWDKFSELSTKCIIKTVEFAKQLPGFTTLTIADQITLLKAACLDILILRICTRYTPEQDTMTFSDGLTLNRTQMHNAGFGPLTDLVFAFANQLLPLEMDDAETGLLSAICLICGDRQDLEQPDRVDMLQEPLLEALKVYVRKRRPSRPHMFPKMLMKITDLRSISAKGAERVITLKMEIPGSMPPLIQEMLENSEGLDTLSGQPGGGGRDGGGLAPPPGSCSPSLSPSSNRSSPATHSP

As a reminder, the AC50 is the concentration giving half of the maximal activity seen. `O=[N+]([O-])c1c(Cl)c(Cl)c(Cl)c(Cl)c1Cl`: the compound was called inactive in [1], in [2], in [3], in test [4], in [5] and in test [6]. In addition, the call in [7], in test [8], in test [9], in [10], in test [12] and in test [13] was inactive. The result in test [14], in test [15], in test [16] and in [17] was inactive. Besides, the AC50 in [11] is 32.2 µM (active); in test [18], 13.2 µM (active).
On to `O=C1c2ccccc2C(=O)N1SC(Cl)(Cl)Cl`, for which the AC50 in test [1] is 30.8 µM (active); in test [3], 10.4 µM (active). The compound was classed as inactive in test [2], in [4], in test [5], in test [6], in [7] and in test [8]. Further, the outcome in test [9], in [11], in [12], in [13], in test [14] and in test [15] was inactive. The call in test [16], in test [17] and in [18] was inactive.
For the compound `CN1CSC(=S)N(C)C1`, the AC50 in [1] was 21.9 µM (active); in [2] it was 4.12 µM (active); in [5], 21.8 µM (active); in [7], 26.3 µM (active); in test [9] it was 57.2 µM (active); in [11], 50 µM (active). In [17], the AC50 was 15.4 µM (active). For the same compound, the result in [3], in test [4], in [6], in test [8], in test [10] and in test [12] was inactive. For the same compound, the call in test [13], in test [14], in test [15], in test [16] and in test [18] was inactive.
In the case of `CCC(C)(C)C(=O)OC1=C(c2ccc(Cl)cc2Cl)C(=O)OC12CCCCC2`, the AC50 in test [1] is 133 µM (active). For the same compound, the result in test [2], in test [3], in test [4], in test [5], in test [6] and in [8] was inactive. The compound was classed as inactive in [9], in test [11], in test [12], in [13], in test [14] and in test [15]. Moreover, the call in [16], in test [17] and in test [18] was inactive.
